This is an account of results in publication PMC7862700, “An all-to-all approach to the identification of sequence-specific readers for epigenetic DNA modifications on cytosine”.

Common to all, as to assay: DAPPL (digital affinity profiling via proximity ligation, sequencing); 10 mM Tris-HCl pH 7.5, 50 mM NaCl, 1 mM DTT, 4% glycerol, room temperature, 30 min; GST-TFs on glutathione beads, 16-mer random dsDNA library, 0.1% formaldehyde crosslink after washing; high values mean tight binding
For test [1], the target named is T1, FLI1 (Homo sapiens, UniProt Q01543 1-452).
T1 sequence: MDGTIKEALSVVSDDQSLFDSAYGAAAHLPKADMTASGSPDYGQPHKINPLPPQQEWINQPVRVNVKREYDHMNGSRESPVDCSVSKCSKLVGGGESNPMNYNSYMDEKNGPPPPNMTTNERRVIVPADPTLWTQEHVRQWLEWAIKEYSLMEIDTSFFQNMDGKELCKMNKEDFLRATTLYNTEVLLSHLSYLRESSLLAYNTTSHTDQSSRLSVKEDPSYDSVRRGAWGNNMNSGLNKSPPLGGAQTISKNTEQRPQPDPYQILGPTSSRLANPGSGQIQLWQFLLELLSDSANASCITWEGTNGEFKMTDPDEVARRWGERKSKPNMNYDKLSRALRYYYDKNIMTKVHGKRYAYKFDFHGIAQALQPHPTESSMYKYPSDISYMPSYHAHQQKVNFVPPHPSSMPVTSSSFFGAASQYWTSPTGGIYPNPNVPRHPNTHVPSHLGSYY
The settings on record: protein: recombinant; tags: N-terminal GST; dsDNA, one strand shown. In short, it runs like this: (§1)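 Sequencing on an Illumina NextSeq500 followed washing, crosslinking with 0.1% formaldehyde, proximity ligation (BsaI/T4 ligase, 1 h, 37 °C) and PCR amplification of pools that had been incubated for 30 min at room temperature with 200 nmole of a random double-stranded 16-mer DNA library in Tris/NaCl/DTT/glycerol buffer. Each pool held DNA-barcoded human transcription factors, expressed in yeast as GST fusions and captured on glutathione beads, plus a tag-only sample. Binding signal is a hexamer's read frequency for a factor divided by its frequency in the tag-only sample.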

Test [2] concerns the target T2, ELK1 (Homo sapiens, UniProt P19419 1-428).
T2 sequence: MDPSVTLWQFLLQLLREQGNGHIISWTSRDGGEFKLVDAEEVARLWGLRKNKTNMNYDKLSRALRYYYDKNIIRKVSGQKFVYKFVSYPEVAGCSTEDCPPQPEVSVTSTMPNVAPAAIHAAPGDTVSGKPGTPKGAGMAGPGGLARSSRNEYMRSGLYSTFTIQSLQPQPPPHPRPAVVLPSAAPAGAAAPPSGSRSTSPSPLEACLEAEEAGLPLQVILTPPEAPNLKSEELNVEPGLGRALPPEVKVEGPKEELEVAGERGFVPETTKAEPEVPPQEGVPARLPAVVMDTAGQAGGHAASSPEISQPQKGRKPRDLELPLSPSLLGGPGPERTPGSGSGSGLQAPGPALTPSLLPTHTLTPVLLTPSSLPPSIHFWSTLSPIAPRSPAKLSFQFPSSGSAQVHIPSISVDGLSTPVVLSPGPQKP
The settings on record: protein: recombinant; tags: N-terminal GST; dsDNA, one strand shown. The procedure, abridged:
as §1

For test [3], the target named is T3, GABPA (Homo sapiens, UniProt Q06546 1-454).
T3 sequence: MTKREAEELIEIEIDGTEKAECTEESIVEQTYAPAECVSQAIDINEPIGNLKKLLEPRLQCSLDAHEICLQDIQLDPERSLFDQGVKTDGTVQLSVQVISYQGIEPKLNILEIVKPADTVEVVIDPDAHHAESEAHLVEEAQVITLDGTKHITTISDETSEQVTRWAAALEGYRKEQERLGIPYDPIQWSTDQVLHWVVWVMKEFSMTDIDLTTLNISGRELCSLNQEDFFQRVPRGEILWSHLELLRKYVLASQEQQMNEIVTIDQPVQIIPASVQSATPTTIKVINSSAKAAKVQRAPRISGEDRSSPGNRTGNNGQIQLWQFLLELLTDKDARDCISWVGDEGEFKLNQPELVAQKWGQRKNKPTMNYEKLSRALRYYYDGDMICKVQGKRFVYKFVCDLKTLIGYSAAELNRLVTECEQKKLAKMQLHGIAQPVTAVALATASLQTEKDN
Conditions: protein: recombinant; tags: N-terminal GST; dsDNA, one strand shown. The procedure, abridged: as §1

The target of test [4] is T4, ERG (Homo sapiens, UniProt P11308 1-479).
T4 sequence: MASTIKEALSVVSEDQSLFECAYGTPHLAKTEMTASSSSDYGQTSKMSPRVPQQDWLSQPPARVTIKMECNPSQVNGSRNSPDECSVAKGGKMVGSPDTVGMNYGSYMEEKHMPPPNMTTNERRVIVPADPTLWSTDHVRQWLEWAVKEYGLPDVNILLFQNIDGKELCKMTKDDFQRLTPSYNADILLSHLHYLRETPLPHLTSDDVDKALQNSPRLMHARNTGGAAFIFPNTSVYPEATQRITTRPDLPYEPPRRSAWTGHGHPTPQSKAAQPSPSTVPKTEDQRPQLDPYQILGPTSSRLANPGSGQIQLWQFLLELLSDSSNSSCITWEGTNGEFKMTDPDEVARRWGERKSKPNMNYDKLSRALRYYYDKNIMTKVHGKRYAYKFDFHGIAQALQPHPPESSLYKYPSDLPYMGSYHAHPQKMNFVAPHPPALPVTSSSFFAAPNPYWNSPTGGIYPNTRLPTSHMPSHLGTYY
The settings on record: protein: recombinant; tags: N-terminal GST; dsDNA, one strand shown. In short, it runs like this:
as §1

For test [5], the target named is ELF1 (Homo sapiens, UniProt P32519 1-619). Conditions: protein: recombinant; tags: N-terminal GST; dsDNA, one strand shown. The procedure, abridged:
as §1

For test [6], the target named is T5, EHF (Homo sapiens, UniProt Q9NZC4 1-300).
T5 sequence: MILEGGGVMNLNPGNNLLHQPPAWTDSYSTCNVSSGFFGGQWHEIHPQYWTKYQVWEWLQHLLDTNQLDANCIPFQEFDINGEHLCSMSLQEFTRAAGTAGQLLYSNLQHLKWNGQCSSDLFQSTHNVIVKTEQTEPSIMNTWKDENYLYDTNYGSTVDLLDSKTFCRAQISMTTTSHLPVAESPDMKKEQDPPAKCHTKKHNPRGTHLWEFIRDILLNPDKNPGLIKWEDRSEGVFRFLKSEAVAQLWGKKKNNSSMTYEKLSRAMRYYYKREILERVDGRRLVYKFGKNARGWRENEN
Conditions: protein: recombinant; tags: N-terminal GST; dsDNA, one strand shown. The procedure, abridged: as §1

The target of test [7] is SPIB (Homo sapiens, UniProt Q01892 1-262). The settings on record: protein: recombinant; tags: N-terminal GST; dsDNA, one strand shown. The procedure, abridged:
as §1

Test [8] concerns the target T6, FEV (Homo sapiens, UniProt Q99581 1-238).
T6 sequence: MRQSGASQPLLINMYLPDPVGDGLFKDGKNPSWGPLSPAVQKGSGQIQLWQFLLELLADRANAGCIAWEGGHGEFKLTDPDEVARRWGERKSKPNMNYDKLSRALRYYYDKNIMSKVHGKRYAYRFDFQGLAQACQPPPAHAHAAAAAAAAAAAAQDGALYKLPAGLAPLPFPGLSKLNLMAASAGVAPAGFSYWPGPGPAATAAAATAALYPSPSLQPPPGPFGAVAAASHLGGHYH
The settings on record: protein: recombinant; tags: N-terminal GST; dsDNA, one strand shown. The procedure, abridged:
as §1

In test [9] the target is ETV5 (Homo sapiens, UniProt P41161 1-510). Conditions: protein: recombinant; tags: N-terminal GST; dsDNA, one strand shown. In short, it runs like this: as §1
Test [10] has as its target HSF1 (Homo sapiens, UniProt Q00613 1-529). Conditions: protein: recombinant; tags: N-terminal GST; chain copies: 3; dsDNA, one strand shown. The procedure, abridged: as §1
The target of test [11] is T7, SPIC (Homo sapiens, UniProt Q8N5J4 1-248).
T7 sequence: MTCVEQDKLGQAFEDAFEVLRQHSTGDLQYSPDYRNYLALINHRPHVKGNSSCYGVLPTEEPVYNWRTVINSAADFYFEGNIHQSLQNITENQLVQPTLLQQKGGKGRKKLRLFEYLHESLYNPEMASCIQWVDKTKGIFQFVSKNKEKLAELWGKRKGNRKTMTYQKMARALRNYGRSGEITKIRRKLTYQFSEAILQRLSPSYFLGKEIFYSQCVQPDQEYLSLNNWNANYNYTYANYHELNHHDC
The settings on record: protein: recombinant; tags: N-terminal GST; dsDNA, one strand shown. The procedure, abridged: as §1

Test [12] deals with ELF4 (Homo sapiens, UniProt Q99607 1-663). The settings on record: protein: recombinant; tags: N-terminal GST; dsDNA, one strand shown. In short, it runs like this: as §1
Test [13] deals with T8, ELK4 (Homo sapiens, UniProt P28324-2 1-405).
T8 sequence: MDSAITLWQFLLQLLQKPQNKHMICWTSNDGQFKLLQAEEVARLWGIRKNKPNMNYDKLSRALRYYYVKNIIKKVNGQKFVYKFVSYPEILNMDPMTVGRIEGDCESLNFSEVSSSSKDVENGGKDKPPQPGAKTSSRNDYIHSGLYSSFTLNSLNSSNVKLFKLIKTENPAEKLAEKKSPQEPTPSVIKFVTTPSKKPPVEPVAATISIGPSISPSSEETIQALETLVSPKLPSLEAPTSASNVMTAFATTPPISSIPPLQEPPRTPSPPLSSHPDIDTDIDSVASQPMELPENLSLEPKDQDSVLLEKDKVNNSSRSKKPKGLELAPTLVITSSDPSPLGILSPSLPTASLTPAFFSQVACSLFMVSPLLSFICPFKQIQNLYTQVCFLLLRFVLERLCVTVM
The settings on record: protein: recombinant; tags: N-terminal GST; dsDNA, one strand shown. The procedure, abridged: as §1

For test [14], the target named is T9, ETV2 (Homo sapiens, UniProt O00321 1-342).
T9 sequence: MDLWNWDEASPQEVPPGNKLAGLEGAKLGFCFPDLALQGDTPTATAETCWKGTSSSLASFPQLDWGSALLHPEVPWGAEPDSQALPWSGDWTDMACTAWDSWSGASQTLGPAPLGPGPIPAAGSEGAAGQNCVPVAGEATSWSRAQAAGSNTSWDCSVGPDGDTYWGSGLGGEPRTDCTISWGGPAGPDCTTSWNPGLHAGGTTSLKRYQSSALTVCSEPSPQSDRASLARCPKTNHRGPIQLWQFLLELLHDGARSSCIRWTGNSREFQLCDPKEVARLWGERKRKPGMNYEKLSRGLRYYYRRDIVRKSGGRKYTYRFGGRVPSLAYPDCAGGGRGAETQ
Conditions: protein: recombinant; tags: N-terminal GST; dsDNA, one strand shown. The procedure, abridged: as §1

Test [15] deals with T10, ELF3 (Homo sapiens, UniProt P78545 1-371).
T10 sequence: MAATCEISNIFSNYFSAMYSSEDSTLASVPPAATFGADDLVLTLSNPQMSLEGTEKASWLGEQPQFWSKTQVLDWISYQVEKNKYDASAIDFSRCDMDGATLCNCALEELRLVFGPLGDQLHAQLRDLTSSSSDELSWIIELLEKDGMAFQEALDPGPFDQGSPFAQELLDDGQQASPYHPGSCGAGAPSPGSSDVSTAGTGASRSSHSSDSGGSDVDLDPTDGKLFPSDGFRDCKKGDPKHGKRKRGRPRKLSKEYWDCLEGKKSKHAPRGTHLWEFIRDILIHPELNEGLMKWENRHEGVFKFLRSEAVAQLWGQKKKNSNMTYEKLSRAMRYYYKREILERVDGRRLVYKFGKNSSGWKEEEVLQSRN
Conditions: protein: recombinant; tags: N-terminal GST; dsDNA, one strand shown. In short, it runs like this: as §1

The target in test [16] is CRX (Homo sapiens, UniProt O43186 1-299). The settings on record: protein: recombinant; tags: N-terminal GST; dsDNA, one strand shown. In short, it runs like this: as §1
Test [17] concerns the target ETV1 (Homo sapiens, UniProt P50549 1-477). Conditions: protein: recombinant; tags: N-terminal GST; dsDNA, one strand shown. The procedure, abridged: as §1

Sequence of CRX (O43186 whole entry): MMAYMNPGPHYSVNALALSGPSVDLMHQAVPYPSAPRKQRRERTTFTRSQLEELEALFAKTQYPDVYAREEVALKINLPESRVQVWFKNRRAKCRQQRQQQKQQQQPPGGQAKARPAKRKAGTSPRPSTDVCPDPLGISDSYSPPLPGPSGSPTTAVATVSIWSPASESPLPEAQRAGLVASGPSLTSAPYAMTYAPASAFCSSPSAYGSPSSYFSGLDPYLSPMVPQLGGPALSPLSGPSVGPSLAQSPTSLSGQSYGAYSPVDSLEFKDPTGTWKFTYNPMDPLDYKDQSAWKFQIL
Sequence of HSF1 (Q00613 whole entry): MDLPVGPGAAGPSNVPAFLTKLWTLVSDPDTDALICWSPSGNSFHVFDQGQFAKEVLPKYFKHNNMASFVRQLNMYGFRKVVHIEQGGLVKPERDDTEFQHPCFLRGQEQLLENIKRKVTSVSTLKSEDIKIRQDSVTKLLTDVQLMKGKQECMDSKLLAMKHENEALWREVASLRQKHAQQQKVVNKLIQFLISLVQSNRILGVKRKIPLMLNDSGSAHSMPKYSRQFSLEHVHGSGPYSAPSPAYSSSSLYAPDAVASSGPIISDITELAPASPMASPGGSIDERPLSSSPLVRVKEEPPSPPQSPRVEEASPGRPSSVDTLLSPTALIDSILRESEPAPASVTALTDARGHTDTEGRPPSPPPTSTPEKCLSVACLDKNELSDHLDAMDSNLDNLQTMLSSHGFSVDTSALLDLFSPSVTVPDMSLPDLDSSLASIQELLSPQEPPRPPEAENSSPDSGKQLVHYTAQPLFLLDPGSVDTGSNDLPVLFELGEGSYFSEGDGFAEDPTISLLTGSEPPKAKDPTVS
Sequence of ETV5 (P41161 whole entry): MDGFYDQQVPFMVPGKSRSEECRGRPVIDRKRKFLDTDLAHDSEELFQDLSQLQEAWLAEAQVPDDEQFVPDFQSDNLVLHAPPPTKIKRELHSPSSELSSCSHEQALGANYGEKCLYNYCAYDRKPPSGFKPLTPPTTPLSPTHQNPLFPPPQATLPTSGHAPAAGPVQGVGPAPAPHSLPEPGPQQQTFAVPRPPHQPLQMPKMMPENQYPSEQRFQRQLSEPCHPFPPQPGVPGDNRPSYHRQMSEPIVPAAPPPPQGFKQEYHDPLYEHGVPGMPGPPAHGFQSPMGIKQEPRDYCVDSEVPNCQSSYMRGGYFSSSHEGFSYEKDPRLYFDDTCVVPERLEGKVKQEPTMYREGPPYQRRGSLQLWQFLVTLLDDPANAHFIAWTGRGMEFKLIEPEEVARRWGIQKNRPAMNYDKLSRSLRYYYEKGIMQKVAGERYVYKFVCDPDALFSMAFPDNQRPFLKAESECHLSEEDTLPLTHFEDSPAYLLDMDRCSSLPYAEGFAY
Sequence of ELF1 (P32519 whole entry): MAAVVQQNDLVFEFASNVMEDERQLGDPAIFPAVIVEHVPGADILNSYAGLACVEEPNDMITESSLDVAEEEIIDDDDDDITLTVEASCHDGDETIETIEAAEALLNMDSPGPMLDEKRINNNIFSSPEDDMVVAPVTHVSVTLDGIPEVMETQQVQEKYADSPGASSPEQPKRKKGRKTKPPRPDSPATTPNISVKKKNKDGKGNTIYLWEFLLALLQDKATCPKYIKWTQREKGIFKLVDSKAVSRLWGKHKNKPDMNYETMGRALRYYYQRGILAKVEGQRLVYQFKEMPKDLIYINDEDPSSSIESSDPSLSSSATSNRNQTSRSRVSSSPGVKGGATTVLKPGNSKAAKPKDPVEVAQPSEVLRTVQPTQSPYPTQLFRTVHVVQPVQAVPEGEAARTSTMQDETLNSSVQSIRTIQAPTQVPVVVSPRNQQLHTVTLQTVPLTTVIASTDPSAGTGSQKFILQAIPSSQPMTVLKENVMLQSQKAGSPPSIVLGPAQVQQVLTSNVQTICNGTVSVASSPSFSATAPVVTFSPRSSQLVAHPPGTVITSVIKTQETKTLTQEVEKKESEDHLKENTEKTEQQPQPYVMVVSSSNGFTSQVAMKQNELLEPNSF
Sequence of SPIB (Q01892 whole entry): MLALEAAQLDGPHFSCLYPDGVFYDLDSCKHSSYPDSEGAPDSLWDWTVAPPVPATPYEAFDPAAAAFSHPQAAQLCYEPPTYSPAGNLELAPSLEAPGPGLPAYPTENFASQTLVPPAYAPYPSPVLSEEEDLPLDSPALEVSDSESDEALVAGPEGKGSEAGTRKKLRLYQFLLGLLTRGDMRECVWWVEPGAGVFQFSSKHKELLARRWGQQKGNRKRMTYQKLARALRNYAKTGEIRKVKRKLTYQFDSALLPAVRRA
Sequence of ETV1 (P50549 whole entry): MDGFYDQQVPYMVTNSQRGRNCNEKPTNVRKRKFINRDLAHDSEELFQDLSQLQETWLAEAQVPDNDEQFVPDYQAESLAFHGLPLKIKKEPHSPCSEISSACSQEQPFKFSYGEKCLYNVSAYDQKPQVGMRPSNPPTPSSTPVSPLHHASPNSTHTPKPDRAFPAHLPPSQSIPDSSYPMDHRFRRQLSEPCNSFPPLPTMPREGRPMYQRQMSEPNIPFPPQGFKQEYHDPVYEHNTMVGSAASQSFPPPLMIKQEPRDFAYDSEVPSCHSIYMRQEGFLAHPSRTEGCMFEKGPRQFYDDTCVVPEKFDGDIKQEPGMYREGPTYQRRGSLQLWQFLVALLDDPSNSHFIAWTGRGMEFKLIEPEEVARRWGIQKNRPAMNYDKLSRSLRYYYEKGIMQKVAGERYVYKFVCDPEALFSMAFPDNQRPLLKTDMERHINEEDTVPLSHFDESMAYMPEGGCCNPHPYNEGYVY
Sequence of ELF4 (Q99607 whole entry): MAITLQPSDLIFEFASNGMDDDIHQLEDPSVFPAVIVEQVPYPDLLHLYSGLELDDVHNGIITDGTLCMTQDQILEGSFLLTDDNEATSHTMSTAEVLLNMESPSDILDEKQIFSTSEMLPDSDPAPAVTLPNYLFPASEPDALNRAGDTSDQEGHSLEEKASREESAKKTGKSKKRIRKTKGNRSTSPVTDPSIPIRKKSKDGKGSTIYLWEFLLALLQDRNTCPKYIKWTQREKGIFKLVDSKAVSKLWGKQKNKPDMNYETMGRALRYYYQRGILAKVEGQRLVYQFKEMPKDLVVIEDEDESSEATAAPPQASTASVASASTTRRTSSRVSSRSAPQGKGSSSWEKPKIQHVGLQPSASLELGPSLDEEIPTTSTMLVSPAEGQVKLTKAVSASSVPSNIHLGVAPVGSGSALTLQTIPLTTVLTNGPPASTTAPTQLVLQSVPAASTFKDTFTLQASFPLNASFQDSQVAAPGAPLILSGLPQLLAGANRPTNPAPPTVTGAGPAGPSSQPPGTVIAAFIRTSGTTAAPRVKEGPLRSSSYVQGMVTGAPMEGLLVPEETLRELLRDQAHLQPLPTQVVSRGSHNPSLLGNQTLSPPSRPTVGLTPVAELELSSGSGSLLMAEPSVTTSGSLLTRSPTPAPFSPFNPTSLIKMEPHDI

On to ACCCGA, for which the binding signal in [1] is 1.05 fold enrichment (6-mer frequency, TF over GST control); in test [2] it was 1.02 fold enrichment (6-mer frequency, TF over GST control); in [3], 1.03 fold enrichment (6-mer frequency, TF over GST control); in [4], 1.05 fold enrichment (6-mer frequency, TF over GST control); in [5], 1.03 fold enrichment (6-mer frequency, TF over GST control); in test [6], 1.18 fold enrichment (6-mer frequency, TF over GST control). In addition, the binding signal in [7] was 1.14 fold enrichment (6-mer frequency, TF over GST control); in test [8], 1.1 fold enrichment (6-mer frequency, TF over GST control); in test [9], 1.08 fold enrichment (6-mer frequency, TF over GST control); in test [10], 1.21 fold enrichment (6-mer frequency, TF over GST control); in test [11], 1.08 fold enrichment (6-mer frequency, TF over GST control); in test [12] it was 1.03 fold enrichment (6-mer frequency, TF over GST control). Moreover, the binding signal in test [13] was 1.04 fold enrichment (6-mer frequency, TF over GST control); in test [14] it was 1.17 fold enrichment (6-mer frequency, TF over GST control); in test [15], 1.11 fold enrichment (6-mer frequency, TF over GST control); in test [16] it was 1.1 fold enrichment (6-mer frequency, TF over GST control); in test [17], 1.1 fold enrichment (6-mer frequency, TF over GST control).
